Results as given in the supplement of paper PMC11732987, “Enantioselective OTUD7B fragment discovery through chemoproteomics screening and high-throughput optimisation” (Communications Chemistry, 2025).

Tests used:
Test in all cases: log2 ratio of Biotin-Ahx-Ub-VS probe labelling (fragment/DMSO); higher = less target engagement (more negative = stronger competition), active = hit call of the paper (q ≤ 0.05, log2 ratio ≤ -1)
Conditions in all cases: compound concentration: 200 uM; treatment time: 3 h
USP19 = molecular target: T1, USP19 (UniProt O94966)
T1 sequence (whole entry): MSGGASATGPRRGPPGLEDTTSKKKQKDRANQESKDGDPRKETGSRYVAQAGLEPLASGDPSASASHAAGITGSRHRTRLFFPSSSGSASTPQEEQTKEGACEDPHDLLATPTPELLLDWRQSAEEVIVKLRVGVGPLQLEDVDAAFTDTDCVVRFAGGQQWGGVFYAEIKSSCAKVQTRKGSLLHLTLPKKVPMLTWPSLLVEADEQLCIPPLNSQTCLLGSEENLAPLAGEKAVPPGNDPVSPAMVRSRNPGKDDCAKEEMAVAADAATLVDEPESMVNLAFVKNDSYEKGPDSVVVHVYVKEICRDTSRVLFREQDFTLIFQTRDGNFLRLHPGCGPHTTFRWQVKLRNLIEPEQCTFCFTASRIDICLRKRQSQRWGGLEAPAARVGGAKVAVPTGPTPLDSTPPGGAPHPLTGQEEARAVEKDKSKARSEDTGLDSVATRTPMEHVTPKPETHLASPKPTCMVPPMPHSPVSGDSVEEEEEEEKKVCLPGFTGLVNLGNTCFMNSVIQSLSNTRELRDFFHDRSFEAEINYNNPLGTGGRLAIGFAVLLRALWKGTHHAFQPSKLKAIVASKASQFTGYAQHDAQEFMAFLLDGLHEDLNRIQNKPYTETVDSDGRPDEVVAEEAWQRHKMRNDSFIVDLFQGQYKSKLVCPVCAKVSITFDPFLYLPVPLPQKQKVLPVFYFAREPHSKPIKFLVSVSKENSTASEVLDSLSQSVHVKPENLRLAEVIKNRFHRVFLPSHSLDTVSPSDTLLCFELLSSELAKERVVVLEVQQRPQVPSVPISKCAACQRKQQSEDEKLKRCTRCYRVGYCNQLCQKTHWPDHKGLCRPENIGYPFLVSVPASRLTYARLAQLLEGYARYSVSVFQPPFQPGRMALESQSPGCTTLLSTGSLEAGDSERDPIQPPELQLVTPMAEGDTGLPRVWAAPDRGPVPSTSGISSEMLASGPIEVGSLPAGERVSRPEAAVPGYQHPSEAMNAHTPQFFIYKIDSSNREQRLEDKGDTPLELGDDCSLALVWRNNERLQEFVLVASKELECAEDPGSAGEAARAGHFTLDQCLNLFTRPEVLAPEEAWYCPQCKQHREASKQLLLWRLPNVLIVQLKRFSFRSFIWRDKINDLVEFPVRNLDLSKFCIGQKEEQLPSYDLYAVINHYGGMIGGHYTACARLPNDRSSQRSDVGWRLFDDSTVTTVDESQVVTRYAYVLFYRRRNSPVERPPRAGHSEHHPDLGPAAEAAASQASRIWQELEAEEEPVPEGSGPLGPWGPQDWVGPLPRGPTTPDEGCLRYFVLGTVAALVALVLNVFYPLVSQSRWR
In short: (§1)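 HEK293T lysate, 495 µg per sample in Tris/CHAPS/IGEPAL buffer with protease inhibitors, was treated in triplicate with fragment at 200 µM or vehicle for 3 h and then with Biotin-Ahx-Ub-VS at 0.5 µM final for 1 h. Labelled DUBs were NeutrAvidin-enriched, digested with LysC and trypsin, and run by diaPASEF LC-MS/MS. Spectronaut label-free quantities were global-median-normalised, and values are average log2 fragment/vehicle ratios by unpaired t-test on proteins with ≥2 unique peptides.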

USP24 = USP24 (UniProt Q9UPU5)
Chain of USP24 (Q9UPU5 whole entry): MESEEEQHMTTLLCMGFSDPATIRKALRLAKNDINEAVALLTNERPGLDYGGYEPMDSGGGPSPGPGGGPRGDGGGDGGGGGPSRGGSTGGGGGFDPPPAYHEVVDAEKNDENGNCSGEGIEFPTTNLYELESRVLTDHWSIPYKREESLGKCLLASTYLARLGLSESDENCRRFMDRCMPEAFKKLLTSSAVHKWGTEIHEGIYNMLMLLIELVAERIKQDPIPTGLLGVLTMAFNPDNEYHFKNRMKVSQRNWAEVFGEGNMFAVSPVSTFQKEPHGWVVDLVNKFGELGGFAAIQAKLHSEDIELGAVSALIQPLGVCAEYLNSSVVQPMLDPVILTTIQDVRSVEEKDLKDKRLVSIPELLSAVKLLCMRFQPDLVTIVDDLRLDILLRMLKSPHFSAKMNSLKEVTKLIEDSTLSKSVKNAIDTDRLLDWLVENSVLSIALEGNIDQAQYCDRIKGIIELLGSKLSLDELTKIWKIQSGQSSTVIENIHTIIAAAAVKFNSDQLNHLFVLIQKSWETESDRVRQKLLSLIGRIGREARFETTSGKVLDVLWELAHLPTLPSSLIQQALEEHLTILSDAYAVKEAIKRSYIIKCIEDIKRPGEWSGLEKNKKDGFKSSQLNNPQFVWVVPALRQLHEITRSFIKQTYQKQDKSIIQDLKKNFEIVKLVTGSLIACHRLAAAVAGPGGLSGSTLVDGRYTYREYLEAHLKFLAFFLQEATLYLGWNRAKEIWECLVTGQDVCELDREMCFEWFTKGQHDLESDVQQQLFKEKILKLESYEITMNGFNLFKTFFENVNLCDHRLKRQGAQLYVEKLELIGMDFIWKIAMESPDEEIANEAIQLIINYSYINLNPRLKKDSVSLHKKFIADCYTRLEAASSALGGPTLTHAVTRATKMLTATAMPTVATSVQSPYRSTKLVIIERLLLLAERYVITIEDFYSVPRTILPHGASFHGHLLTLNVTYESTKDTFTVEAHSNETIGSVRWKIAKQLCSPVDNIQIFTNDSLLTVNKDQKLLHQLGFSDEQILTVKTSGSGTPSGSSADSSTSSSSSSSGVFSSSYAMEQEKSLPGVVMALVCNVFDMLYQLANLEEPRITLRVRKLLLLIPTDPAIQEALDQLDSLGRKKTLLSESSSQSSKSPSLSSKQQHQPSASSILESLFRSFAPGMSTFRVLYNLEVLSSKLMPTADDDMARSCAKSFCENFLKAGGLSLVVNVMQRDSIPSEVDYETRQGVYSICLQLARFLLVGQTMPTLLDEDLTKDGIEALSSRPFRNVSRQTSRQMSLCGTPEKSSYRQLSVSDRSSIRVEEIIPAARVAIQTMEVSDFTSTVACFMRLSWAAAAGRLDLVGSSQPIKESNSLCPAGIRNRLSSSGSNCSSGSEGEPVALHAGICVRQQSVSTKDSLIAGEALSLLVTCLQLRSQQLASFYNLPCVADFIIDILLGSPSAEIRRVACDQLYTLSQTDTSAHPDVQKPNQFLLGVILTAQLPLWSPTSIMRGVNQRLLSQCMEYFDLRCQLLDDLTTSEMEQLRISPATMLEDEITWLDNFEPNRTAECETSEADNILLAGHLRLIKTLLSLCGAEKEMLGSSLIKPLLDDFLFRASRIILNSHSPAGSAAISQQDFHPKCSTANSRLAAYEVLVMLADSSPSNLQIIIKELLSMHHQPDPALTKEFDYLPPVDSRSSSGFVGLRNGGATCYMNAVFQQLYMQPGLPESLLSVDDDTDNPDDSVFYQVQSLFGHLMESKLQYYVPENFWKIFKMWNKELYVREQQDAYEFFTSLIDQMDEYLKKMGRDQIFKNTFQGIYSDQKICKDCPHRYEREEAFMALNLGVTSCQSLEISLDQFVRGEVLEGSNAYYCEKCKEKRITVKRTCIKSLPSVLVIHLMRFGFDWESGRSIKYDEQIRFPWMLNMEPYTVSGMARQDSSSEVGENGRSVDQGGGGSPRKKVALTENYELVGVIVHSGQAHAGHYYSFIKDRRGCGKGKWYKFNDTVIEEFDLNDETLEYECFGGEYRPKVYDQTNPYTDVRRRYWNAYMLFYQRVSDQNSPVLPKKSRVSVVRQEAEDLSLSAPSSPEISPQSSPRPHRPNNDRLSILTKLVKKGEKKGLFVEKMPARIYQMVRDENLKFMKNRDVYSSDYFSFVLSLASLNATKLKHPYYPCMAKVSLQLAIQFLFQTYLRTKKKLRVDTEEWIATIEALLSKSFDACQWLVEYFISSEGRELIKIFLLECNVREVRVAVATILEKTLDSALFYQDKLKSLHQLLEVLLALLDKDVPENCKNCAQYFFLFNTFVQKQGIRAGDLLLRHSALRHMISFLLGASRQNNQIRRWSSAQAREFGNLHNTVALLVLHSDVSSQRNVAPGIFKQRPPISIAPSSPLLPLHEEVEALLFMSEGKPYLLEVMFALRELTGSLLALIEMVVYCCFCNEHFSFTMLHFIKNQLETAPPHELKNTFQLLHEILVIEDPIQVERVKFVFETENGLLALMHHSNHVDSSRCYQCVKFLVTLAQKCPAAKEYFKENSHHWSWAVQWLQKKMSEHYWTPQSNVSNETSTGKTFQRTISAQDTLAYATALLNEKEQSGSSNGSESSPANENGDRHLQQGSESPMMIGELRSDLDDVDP
In short: as §1

USP25 = molecular target: T2, USP25 (UniProt Q9UHP3)
T2 sequence (whole entry): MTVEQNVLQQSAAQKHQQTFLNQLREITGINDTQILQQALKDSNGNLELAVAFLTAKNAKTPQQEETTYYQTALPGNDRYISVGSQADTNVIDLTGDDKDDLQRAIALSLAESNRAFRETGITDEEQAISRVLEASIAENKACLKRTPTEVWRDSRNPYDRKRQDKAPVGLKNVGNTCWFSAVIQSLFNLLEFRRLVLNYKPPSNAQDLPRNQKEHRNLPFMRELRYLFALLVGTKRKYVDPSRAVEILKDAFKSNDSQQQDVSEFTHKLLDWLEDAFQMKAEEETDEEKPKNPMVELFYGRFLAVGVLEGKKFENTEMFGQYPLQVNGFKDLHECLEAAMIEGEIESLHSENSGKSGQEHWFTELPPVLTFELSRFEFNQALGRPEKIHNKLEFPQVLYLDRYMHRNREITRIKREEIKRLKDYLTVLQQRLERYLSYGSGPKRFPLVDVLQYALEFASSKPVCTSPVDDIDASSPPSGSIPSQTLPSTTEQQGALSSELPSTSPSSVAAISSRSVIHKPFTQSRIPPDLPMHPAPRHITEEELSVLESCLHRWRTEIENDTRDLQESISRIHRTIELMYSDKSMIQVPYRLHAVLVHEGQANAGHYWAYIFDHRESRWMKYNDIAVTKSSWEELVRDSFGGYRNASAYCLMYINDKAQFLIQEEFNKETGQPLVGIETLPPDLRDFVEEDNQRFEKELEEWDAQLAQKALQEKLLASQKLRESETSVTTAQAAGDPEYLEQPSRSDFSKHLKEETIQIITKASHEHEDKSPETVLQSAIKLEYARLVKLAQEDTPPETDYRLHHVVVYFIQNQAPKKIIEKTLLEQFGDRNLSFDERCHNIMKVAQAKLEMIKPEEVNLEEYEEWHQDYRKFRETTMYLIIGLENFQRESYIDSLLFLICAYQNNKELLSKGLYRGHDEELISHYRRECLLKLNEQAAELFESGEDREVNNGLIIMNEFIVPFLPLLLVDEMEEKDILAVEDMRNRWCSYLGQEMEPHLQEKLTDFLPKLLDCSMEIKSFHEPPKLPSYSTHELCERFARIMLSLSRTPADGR
In short: as §1

USP28 = molecular target: T3, USP28 (UniProt Q96RU2)
T3 sequence (whole entry): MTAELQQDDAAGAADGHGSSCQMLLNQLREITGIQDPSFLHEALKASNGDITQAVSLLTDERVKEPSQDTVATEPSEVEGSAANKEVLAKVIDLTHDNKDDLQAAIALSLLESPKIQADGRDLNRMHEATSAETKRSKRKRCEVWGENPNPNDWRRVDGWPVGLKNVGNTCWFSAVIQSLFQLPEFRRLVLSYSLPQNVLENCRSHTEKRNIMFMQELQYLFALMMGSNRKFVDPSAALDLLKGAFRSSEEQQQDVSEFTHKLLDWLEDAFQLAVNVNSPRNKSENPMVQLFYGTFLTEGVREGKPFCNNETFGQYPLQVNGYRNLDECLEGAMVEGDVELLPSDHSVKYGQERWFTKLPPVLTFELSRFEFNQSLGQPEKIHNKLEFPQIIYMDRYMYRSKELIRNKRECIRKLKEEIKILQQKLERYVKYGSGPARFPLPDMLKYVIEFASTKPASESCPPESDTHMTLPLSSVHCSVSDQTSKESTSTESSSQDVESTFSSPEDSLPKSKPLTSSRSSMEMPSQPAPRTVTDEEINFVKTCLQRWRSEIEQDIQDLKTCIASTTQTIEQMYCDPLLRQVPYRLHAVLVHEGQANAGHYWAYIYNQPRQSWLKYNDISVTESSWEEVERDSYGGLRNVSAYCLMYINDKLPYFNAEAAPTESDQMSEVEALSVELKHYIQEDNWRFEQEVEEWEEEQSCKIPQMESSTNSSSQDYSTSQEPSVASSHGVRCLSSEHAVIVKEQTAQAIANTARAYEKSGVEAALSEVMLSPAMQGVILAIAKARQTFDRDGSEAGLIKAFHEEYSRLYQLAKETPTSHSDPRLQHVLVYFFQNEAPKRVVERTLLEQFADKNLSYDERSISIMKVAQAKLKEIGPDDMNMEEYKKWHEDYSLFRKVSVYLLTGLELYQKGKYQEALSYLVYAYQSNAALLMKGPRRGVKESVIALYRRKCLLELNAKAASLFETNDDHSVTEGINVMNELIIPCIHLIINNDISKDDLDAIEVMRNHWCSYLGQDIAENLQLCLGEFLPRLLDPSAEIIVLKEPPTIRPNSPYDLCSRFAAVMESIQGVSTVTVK
In short: as §1

Measured: log2 ratio of Biotin-Ahx-Ub-VS probe labelling

O=C(CCl)N1CCC(c2ccn[nH]2)C1 (centres undefined)
inactive: USP19 -0.276 | USP24 -0.326 | USP25 -0.433 | USP28 -0.425
